# A selection: hits, their analogues and other compounds. The true share with any hit is near 11%.
# Sm TGR inh – S. mansoni TGR enzyme inhibition. 360,000 compounds, 3% hits. purified TGR, DTNB reduction, TNB absorbance 405 nm. Q962Y6. Potency, µM (titrated, usually from 114 µM), for the others: top-dose activity change, negative = inhibition, most hits filed as inhibitors; also: % is scaled to controls: 0 for no effect and ±100 for the full control effect; nearly all actives have a fitted effect of over 60% in size
#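 TGR 20 nM + NADPH 100 uM (dispensed conc.), cpd preinc 15 min RT; start with NADPH (500 uM addition) then DTNB (15 mM addition). Kinetic TNB absorbance, 405 nm filter. Four-parameter Hill fit across titration.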
# Pf growth 48h – P. falciparum growth inhibition at 48 hours (one generation); 310,000 compounds, 5.9% hits; Potency, µM (doses to about 28.7 µM), for inactives: at the highest dose activity change, negative = inhibition, most hits filed as inhibitors; P. falciparum luciferase growth in erythrocytes, 48 h; also: % is scaled to controls: 0 for no effect and ±100 for the full control effect
#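 Cell-based growth assay: transgenic P. falciparum expressing firefly luciferase, cultured in red cells within RPMI 1640 containing 0.5% w/v Albumax, 24 mM bicarbonate and gentamycin. A drop in luciferase activity indicates inhibition.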
# AMA1-RON2 inh – inhibitors of Plasmodium falciparum AMA1-RON2 interaction. AlphaScreen AMA1-biotinylated RON2 peptide binding. 360,000 compounds, 0.2% hits. Potency, µM (top dose mostly 58.2 µM), for the others: at the highest dose activity change, negative = inhibition, most hits filed as inhibitors;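 also: 0% = vehicle wells and -100% = peptide control; nearly all actives have a fitted effect of over 45% in size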
#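 AMA1 (3D7) with his tag at 25 nM final met compounds first, then biotinylated RON2 peptide at 25 nM; detection used donor plus acceptor beads, 10 µg/mL apiece, read by AlphaScreen after 30 min at room temperature.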
# Pf growth 96h – inhibits malaria parasite growth, 96 h; P. falciparum luciferase reporter growth, 96 h; Potency, µM (series often up to 28.7 µM), for inactives: at the top dose activity change, negative = inhibition, most hits filed as inhibitors; 320,000 compounds, 6.9% hits; also: % is scaled to controls: 0 for no effect and ±100 for the full control effect
#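 Erythrocytes infected with luciferase-expressing P. falciparum were dispensed at 2% hematocrit and 0.05% parasitemia (final), then incubated with compounds 96 hours at 37 C in 5% CO2. Luminescence after detection reagent addition reported growth.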
# NS1 inh – blocks influenza NS1 protein function; Potency, µM (highest dose often 46.1 µM), inactives show top-dose activity, positive = more growth; 270,000 compounds, 0.4% hits; calls by dose curve; also: actives are rising curves; nearly all actives have a fitted effect of over 50% in size
#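 Growth recovery, yeast-based: influenza A NS1 expressed in S. cerevisiae causes slow growth, and suppressors are detected by OD600. The parent strain without NS1 is used as positive control.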
# * = called active by the depositor; ? = inconclusive; / = no result given; ! = not confirmed by another sample; [ ] = dose if it differs, or a comment. Unless noted, calls follow the shape of the dose curve; as a rule, active = well fitted curve in the direction sought with a large enough effect; inconclusive = small, poorly fitted or top-dose-only effect, or another doubt; inactive = no such curve, though single readings can be large; an effect the other way counts as inactive or inconclusive. Potency is read from the fitted curve at half-maximal effect.
SMILES,Sm TGR inh,Pf growth 48h,AMA1-RON2 inh,Pf growth 96h,NS1 inh
O=C(CSc1nc2ccccc2s1)Nc1cc(S(=O)(=O)N2CCOCC2)ccc1Cl,-7.8%,?,-2.6%,?,21.8%
CCOc1cc(C(C(=O)NCC2CCCO2)N(C(=O)Cn2nnc3ccccc32)c2ccc(OC)c(OC)c2)ccc1O (stereo not given),31.6µM*,9.1%,-1.1%,?,-0.9%
C=CCc1ccccc1OCC(O)CN1CCOCC1 (stereo not given),/,/,-19.5%,/,/
Cc1ccc(-n2c(SCC(=O)Nc3cccc(S(=O)(=O)NC4=NCCCCC4)c3)nc3ccccc3c2=O)cc1,2.4%,?,23.0%,3.7µM*,28.5%
Cc1ccc(S(=O)(=O)N2CCOCC2)cc1NC(=O)CSc1nnc2cc(C)c3ccccc3n12,2.9%,5.86µM*,-25.7%,13.1µM*,8.1%
Cc1c(C(=O)N2CCOCC2)oc2c1C(=O)CC(C)(C)C2,-12.3%,2.7%,-5.9%,11.7µM*,5.0%
COc1ccc(C(=O)COC(=O)C(Cc2c[nH]c3ccccc23)NC(=O)c2ccc(C(C)(C)C)cc2)cc1 (stereo not given),-18.0%,/,/,/,/
CN1CCN(c2ccc(CNC(=O)c3cccc4c(-c5ccc(F)c(F)c5)coc34)cc2)CC1,/,/,14.1µM*,/,/
CCOC(=O)c1ccc(NC(=O)C2C3CCCCC32)cc1 (stereo not given),40.7%,-22.4%,4.5%,-163.4%,-10.9%
COc1ccc(-c2c([C@H]3[C@H]4C=CC[C@@H](C)[C@@H]4C(=O)N3Cc3ccccc3)ccc3ccccc23)cc1,-9.4%,7.38µM*,-18.4%,9.28µM*,-3.7%
Clc1cccc(SC2CCNCC2)n1,/,-1.1%,/,4.26µM*,/
Cc1cccn2c(=O)c(C(=O)NC3CCCCC3C)c(O)nc12 (stereo not given),1.2%,13.1µM*,27.6%,?,/
Cc1ccccc1CNC(=O)c1ccc(NC(=O)c2nsc3ccccc23)cc1,25.1µM*,/,/,/,/
Fc1ccccc1N1CCN(c2nc(-c3cccs3)nc3ccccc23)CC1,1.1%,?,5.2%,?,9.2%
COc1ccc(NC(=O)c2ccccc2OCc2c(C)noc2C)cc1OC,-4.7%,-7.5%,1.8%,-7.3%,-2.1%
CCOC(=O)C1=C(C)NC2=C(C(=O)CCC2)C1c1cccnc1 (stereo not given),-8.3%,1.1%,12.6%,/,5.7%
O=C(NC1=NCCS1)NC12CC3CC(CC(C3)C1)C2,-9.2%,-0.2%,-2.4%,1.17µM*,-125.8%
Cc1cccc(NC(=O)CCS(=O)(=O)c2cccc3nonc23)c1C,-15.0%,10.6%,-15.9%,-15.2%,-14.8%
COc1ccc(S(=O)(=O)N2CCC(c3nc4ccccc4s3)CC2)cc1OC,1.5%,/,/,/,/
COc1ccc2cc(CNc3ccc(C)cc3)c(=O)n(CC(=O)Nc3cccc(C(F)(F)F)c3)c2c1,12.7%,/,/,/,/
CC1=C(C(=O)Nc2ccccc2)C(c2ccncc2)n2nc(SCc3ccccc3F)nc2N1 (stereo not given),0.7%,/,/,/,/
Cn1c2ccccc2c2nnc(SCc3nnc(-c4ccccc4)o3)nc21,-0.6%[57.1 µM],9.4%,/,4.15µM*,1.1%
Cc1nc(N/N=C/c2ccccc2)nc(N(C)c2ccccc2)c1[N+](=O)[O-],-2.3%,0.0%,-3.1%,?,17.3%
O=C(OCC1CCNCC1)c1ccc(F)cc1,/,/,4.5%,/,/
COc1ccc(C(=O)NC(=S)Nc2ccc(Cl)c(C(=O)O)c2)cc1,39.8µM*,93.6%,0.8%,-10.1%,/
SMILES,Sm TGR inh,Pf growth 48h,AMA1-RON2 inh,Pf growth 96h,NS1 inh
CC1(C)CCc2c([nH]c3ccccc3c2=O)O1,0.7%,?,3.3%,?,6.3%
CCOC(=O)c1c(C)oc2nc(C)nc(NCc3ccc(OC)cc3)c12,4.6%,/,/,/,/
NC(=O)C1CCC(NC(=O)OCc2ccccc2)CC1 (stereo not given),?,34.1%,3.1%,6.57µM*,-2.1%
CC(C)(C)C(=O)[C@@H]1[C@@H]2C(=O)N(c3ccc4c(c3)OCCO4)C(=O)[C@@H]2C2c3ccccc3C=CN21 (stereo not given in full),-25.6%,?,-12.1%,-3.4%,-42.5%
Cc1cccc2[nH]c3c(N4CC=C(c5ccc(F)cc5)CC4)ncnc3c12,11.4%,10.4µM*,-27.9%,?,-44.5%
COc1cc2c(cc1OC)C(C(C(=O)N(CCc1ccc(OC)c(OC)c1OC)CCc1ccc(OC)c(OC)c1OC)c1ccccc1)=NCC2 (stereo not given),/,1.35µM*,/,1.51µM*,/
CCOC(=O)c1ccccc1NC(=O)N1CCn2c(C)ccc2C1CC (stereo not given),7.08µM*,0.0%,-0.8%,/,-11.3%
CCc1cccc(C)c1NC(=O)Cn1c(=O)n(-c2cccc(C)c2)c(=O)c2c1c1cc(C)ccc1n2C,-9.8%,/,/,/,/
O=C(CSc1ncn[nH]1)c1ccc2c(c1)OCO2,-4.2%,28.7%,-2.1%,25.7%,-7.0%
S=C(Nc1cccnc1)N1CCc2ccccc21,-2.2%,10.2%,0.0%,5.22µM*,1.1%
Nc1nonc1-c1nc2ccccc2n1CC(=O)NC1CCCC1,5.3%,12.3%,1.0%,10.4µM*,-6.3%
CN(C)c1ccc(/C=C2/C[N+](C)(C)C/C(=C/c3ccc(N(C)C)cc3)C2=O)cc1,/,/,22.4µM*,/,/
CCn1cnc2c(Nc3cc(F)cc(F)c3)nc(C#N)nc21,-31.3%,0.828µM*,/,0.294µM*,/
NC(=O)C1=C[C@@H](c2coc3ccccc3c2=O)C[C@@H](OCCCCO)O1,0.6%,59.3%,12.1%,99.9%,0.7%
Nc1nonc1-c1nc2ccccc2n1CC(=O)N/N=C/c1ccc(-c2ccccc2C(=O)O)o1,39.8µM*,37.9%,6.1%,54.6%,/
Cc1ccc(-c2c[n+](CC(=O)Nc3ccccc3C)c3n2CCC3)cc1,10.1%,?,-15.0%,6.57µM*,-4.7%
O=C(/C(=C/O)N=Nc1ccccc1)c1ccncc1,-19.2%,/,-9.1%,?,-38.4%
CCOC(=O)c1c(-c2cccs2)csc1N,-1.3%,?,2.2%,-13.0%,-4.3%
Cc1ccc2cc3cc(C(=O)NCCCN4CCc5ccccc5C4)oc3nc2c1,-3.9%,8.28µM*,-2.0%,/,-15.5%
C=C[C@@H]1c2cc(C)ccc2N(S(=O)(=O)c2ccc(C)cc2)[C@H](c2ccc(OC(C)=O)cc2)C1(C#N)C#N,-0.9%,?,-6.3%,?,/
C=CCC1(CC=C)CCCN1C(=O)c1cc(COc2ccc(F)c(F)c2)on1,?,?,48.3%,-12.0%,-30.4%
CCOC(=O)c1cc(-c2ccc(C)cc2)n(CCC(=O)NCCCOC)c1C,2.5%,0.0%,-1.0%,/,4.5%
CCCOc1ccc(C(=O)Nc2ccc(N3CCOCC3)cc2N2CCOCC2)cc1OCC,/,/,-8.1%,/,/
CCn1c(SCC(=O)c2cccs2)nnc1-c1ccco1,44.7µM*,39.2%,13.9%,-10.1%,-48.2%
COc1cc(OC)cc(C(=O)NC(=S)N2CCCCCC2)c1,6.0%[57.1 µM],?,27.3%,36.0%,-7.5%
CCCCSc1nc(N)nc2c1ncn2C1OC(CO)C(O)C1O (stereo not given),/,/,-0.1%,/,/
